Laboratory results published in the supplement of paper PMC6555819.

The sequences below were run on PPARg:RXRa 90nM:30nM, anti-RXR (NR concentration 90 nM, RXRa partner concentration 30 nM) (assay: PBM binding z-score (relative to random genomic background probes); higher = stronger binding; sequences stand for … in GC…GCGATTGACAGCGTAGAATGAAGG).
In short: (§1)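 Ligand-free nuclear receptor dimers were bound for 1 h to custom Agilent 4×180K protein-binding microarrays. Detection used antibodies against each partner (one per run). Binding z-scores rest on regression-normalized fluorescence, with random background probes as the reference.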
Sequence CCGAGTAGGTTGCGAGGGGGCATTCAGTGCGAAT has a PBM binding z-score of 1.53.
With TCGAGTTGGTTACGGGGGCATTCAGGGATGAAGA the PBM binding z-score was 2.63.
CTACGTAGGTTAAGGGGGTCATTCAGTTTGAAAG showed a PBM binding z-score of 4.84.
For CTTTGTAGGTTAAGGGGGTCATTCAGTTTGAAAG, the PBM binding z-score was 7.23.
Work on CTATGTAGGTTAAGGGGGTCATTAAGTTTGAAAG yielded a PBM binding z-score of 8.13.
TCGAGTAGGTTACGGTGGCATTCAGGGATGAAGA was tested, and the PBM binding z-score was 1.9.
For CTATGTAGGTTAAGGGGCTCATTCAGTTTGAAAG, the PBM binding z-score was 6.73.
TCGAATAGGTTACGGGGGCATTCAGGGATGAAGA was tested, and the PBM binding z-score was 5.39.
For CTATGTAGGTTAAGGGGATCATTCAGTTTGAAAG, the PBM binding z-score was 4.86.
In the case of CCGAGTAGGTTATGAGGGGGCATTCAGTGCGAAT, the PBM binding z-score is reported as 2.77.
CAGAGTAGGTTACGAGGGGGCATTCAGTGCGAAT showed a PBM binding z-score of 3.3.
In the case of CCGAGTAGGTTACGAGGCGGCATTCAGTGCGAAT, the PBM binding z-score is reported as 0.408.
With CTATGTAGGTTAAGTGGGTCATTCAGTTTGAAAG the PBM binding z-score was 4.9.
TCGAGTAAGTTACGGGGGCATTCAGGGATGAAGA showed a PBM binding z-score of 1.77.
TCGAGTAGGTTACGGGGGCATTAAGGGATGAAGA gave a PBM binding z-score of 5.14.
For CTATGTAGGTTAAGGGGGTCATCCAGTTTGAAAG, the PBM binding z-score was 7.82.
Work on TCGAGTAGTTTACGGGGGCATTCAGGGATGAAGA yielded a PBM binding z-score of 2.91.

These sequences were tested on PPARg:RXRa DBDmut IVT, anti-RXR (DBD mutation: RXRa K156A/R161A, NR concentration 270 nM, RXRa partner concentration 90 nM) in the same assay as above.
In short: as §1
CTATGTAGGGTAAGGGGGTCATTCAGTTTGAAAG was tested, and the PBM binding z-score was 7.14.
Work on TCGAGAAGGTTACGGGGGCATTCAGGGATGAAGA yielded a PBM binding z-score of 3.48.
For TCGAGTAGGTTACGGGGGTATTCAGGGATGAAGA, the PBM binding z-score was 4.5.
Work on CCGAGTAGGTTACGAGGGGGCATTTAGTGCGAAT yielded a PBM binding z-score of 4.67.
In the case of TCGAGTAGGTTACAGGGGCATTCAGGGATGAAGA, the PBM binding z-score is reported as 3.72.
For CCGAGTAGGTTACGACGGGGCATTCAGTGCGAAT, the PBM binding z-score was 3.85.
CCGAGTAGGTTACGAGGGGGCATGCAGTGCGAAT gave a PBM binding z-score of 4.44.
Work on CTATGCAGGTTAAGGGGGTCATTCAGTTTGAAAG yielded a PBM binding z-score of 4.72.
TCGAGTAGGGTACGGGGGCATTCAGGGATGAAGA gave a PBM binding z-score of 4.21.
Sequence CCGAGTAGGTTACGAGCGGGCATTCAGTGCGAAT has a PBM binding z-score of 4.42.
CCGAGTAGGTTACGAGGGGGCCTTCAGTGCGAAT showed a PBM binding z-score of 4.2.
In the case of TCGAGTAGGTTAGGGGGGCATTCAGGGATGAAGA, the PBM binding z-score is reported as 4.38.
Work on CTATGTAGGTTAAGGGGTTCATTCAGTTTGAAAG yielded a PBM binding z-score of 6.98.
Sequence CTATGTAGGTTAAGGGGGTCAATCAGTTTGAAAG has a PBM binding z-score of 7.42.
Work on CCGAGTAGGTTACGAGGGGGCATTCACTGCGAAT yielded a PBM binding z-score of 4.81.
Work on TCGAGTAGGTTACGGGGGCATTCCGGGATGAAGA yielded a PBM binding z-score of 4.92.
Sequence CTATGTAGTTTAAGGGGGTCATTCAGTTTGAAAG has a PBM binding z-score of 3.79.
For CCGAGTAGGTTACGAGGGGGCAATCAGTGCGAAT, the PBM binding z-score was 4.92.
For CTAGGTAGGTTAAGGGGGTCATTCAGTTTGAAAG, the PBM binding z-score was 5.01.
For CTATGTATGTTAAGGGGGTCATTCAGTTTGAAAG, the PBM binding z-score was 4.85.
In the case of CCGAGTAGATTACGAGGGGGCATTCAGTGCGAAT, the PBM binding z-score is reported as 0.434.
CCGAGTAGGTTACGAGGGGGCACTCAGTGCGAAT showed a PBM binding z-score of 4.86.
With CCGAGTAGGTTGCGAGGGGGCATTCAGTGCGAAT the PBM binding z-score was 1.37.
With TCGAGTTGGTTACGGGGGCATTCAGGGATGAAGA the PBM binding z-score was 2.18.
With CTACGTAGGTTAAGGGGGTCATTCAGTTTGAAAG the PBM binding z-score was 2.95.
CTTTGTAGGTTAAGGGGGTCATTCAGTTTGAAAG showed a PBM binding z-score of 7.24.
For CTATGTAGGTTAAGGGGGTCATTAAGTTTGAAAG, the PBM binding z-score was 7.49.
TCGAGTAGGTTACGGTGGCATTCAGGGATGAAGA was tested, and the PBM binding z-score was 3.28.
CTATGTAGGTTAAGGGGCTCATTCAGTTTGAAAG showed a PBM binding z-score of 7.02.
Sequence TCGAATAGGTTACGGGGGCATTCAGGGATGAAGA has a PBM binding z-score of 4.48.
With CTATGTAGGTTAAGGGGATCATTCAGTTTGAAAG the PBM binding z-score was 7.23.
CCGAGTAGGTTATGAGGGGGCATTCAGTGCGAAT gave a PBM binding z-score of 3.45.
CAGAGTAGGTTACGAGGGGGCATTCAGTGCGAAT showed a PBM binding z-score of 5.73.
CCGAGTAGGTTACGAGGCGGCATTCAGTGCGAAT showed a PBM binding z-score of 4.1.
CTATGTAGGTTAAGTGGGTCATTCAGTTTGAAAG gave a PBM binding z-score of 7.7.
Sequence TCGAGTAAGTTACGGGGGCATTCAGGGATGAAGA has a PBM binding z-score of 1.55.
In the case of TCGAGTAGGTTACGGGGGCATTAAGGGATGAAGA, the PBM binding z-score is reported as 4.98.
Work on CTATGTAGGTTAAGGGGGTCATCCAGTTTGAAAG yielded a PBM binding z-score of 7.02.
With TCGAGTAGTTTACGGGGGCATTCAGGGATGAAGA the PBM binding z-score was 2.03.

The sequences below were run on PPARg:RXRa IVT, anti-PPARg (NR concentration 270 nM, RXRa partner concentration 90 nM) in the same assay as above.
In short: as §1
In the case of CTATGTAGGGTAAGGGGGTCATTCAGTTTGAAAG, the PBM binding z-score is reported as 7.72.
For TCGAGAAGGTTACGGGGGCATTCAGGGATGAAGA, the PBM binding z-score was 4.73.
Sequence TCGAGTAGGTTACGGGGGTATTCAGGGATGAAGA has a PBM binding z-score of 5.38.
CCGAGTAGGTTACGAGGGGGCATTTAGTGCGAAT gave a PBM binding z-score of 4.43.
Work on TCGAGTAGGTTACAGGGGCATTCAGGGATGAAGA yielded a PBM binding z-score of 4.1.
Sequence CCGAGTAGGTTACGACGGGGCATTCAGTGCGAAT has a PBM binding z-score of 3.21.
CCGAGTAGGTTACGAGGGGGCATGCAGTGCGAAT gave a PBM binding z-score of 4.36.
Work on CTATGCAGGTTAAGGGGGTCATTCAGTTTGAAAG yielded a PBM binding z-score of 5.58.
For TCGAGTAGGGTACGGGGGCATTCAGGGATGAAGA, the PBM binding z-score was 5.82.
In the case of CCGAGTAGGTTACGAGCGGGCATTCAGTGCGAAT, the PBM binding z-score is reported as 2.97.
For CCGAGTAGGTTACGAGGGGGCCTTCAGTGCGAAT, the PBM binding z-score was 4.
TCGAGTAGGTTAGGGGGGCATTCAGGGATGAAGA showed a PBM binding z-score of 5.24.
CTATGTAGGTTAAGGGGTTCATTCAGTTTGAAAG was tested, and the PBM binding z-score was 6.85.
CTATGTAGGTTAAGGGGGTCAATCAGTTTGAAAG gave a PBM binding z-score of 7.48.
Work on CCGAGTAGGTTACGAGGGGGCATTCACTGCGAAT yielded a PBM binding z-score of 4.25.
Sequence TCGAGTAGGTTACGGGGGCATTCCGGGATGAAGA has a PBM binding z-score of 5.8.
For CTATGTAGTTTAAGGGGGTCATTCAGTTTGAAAG, the PBM binding z-score was 4.99.
CCGAGTAGGTTACGAGGGGGCAATCAGTGCGAAT gave a PBM binding z-score of 4.42.
CTAGGTAGGTTAAGGGGGTCATTCAGTTTGAAAG gave a PBM binding z-score of 5.61.
In the case of CTATGTATGTTAAGGGGGTCATTCAGTTTGAAAG, the PBM binding z-score is reported as 5.88.
CCGAGTAGATTACGAGGGGGCATTCAGTGCGAAT gave a PBM binding z-score of 0.871.
For CCGAGTAGGTTACGAGGGGGCACTCAGTGCGAAT, the PBM binding z-score was 4.51.
With CCGAGTAGGTTGCGAGGGGGCATTCAGTGCGAAT the PBM binding z-score was 2.13.
TCGAGTTGGTTACGGGGGCATTCAGGGATGAAGA was tested, and the PBM binding z-score was 3.75.
In the case of CTACGTAGGTTAAGGGGGTCATTCAGTTTGAAAG, the PBM binding z-score is reported as 4.54.
CTTTGTAGGTTAAGGGGGTCATTCAGTTTGAAAG was tested, and the PBM binding z-score was 7.18.
CTATGTAGGTTAAGGGGGTCATTAAGTTTGAAAG showed a PBM binding z-score of 7.73.
With TCGAGTAGGTTACGGTGGCATTCAGGGATGAAGA the PBM binding z-score was 3.56.
CTATGTAGGTTAAGGGGCTCATTCAGTTTGAAAG showed a PBM binding z-score of 6.52.
For TCGAATAGGTTACGGGGGCATTCAGGGATGAAGA, the PBM binding z-score was 5.46.
CTATGTAGGTTAAGGGGATCATTCAGTTTGAAAG showed a PBM binding z-score of 6.92.
CCGAGTAGGTTATGAGGGGGCATTCAGTGCGAAT showed a PBM binding z-score of 4.11.
CAGAGTAGGTTACGAGGGGGCATTCAGTGCGAAT showed a PBM binding z-score of 5.83.
CCGAGTAGGTTACGAGGCGGCATTCAGTGCGAAT showed a PBM binding z-score of 3.3.
In the case of CTATGTAGGTTAAGTGGGTCATTCAGTTTGAAAG, the PBM binding z-score is reported as 7.89.
TCGAGTAAGTTACGGGGGCATTCAGGGATGAAGA showed a PBM binding z-score of 3.02.
Work on TCGAGTAGGTTACGGGGGCATTAAGGGATGAAGA yielded a PBM binding z-score of 6.1.
CTATGTAGGTTAAGGGGGTCATCCAGTTTGAAAG showed a PBM binding z-score of 7.73.
With TCGAGTAGTTTACGGGGGCATTCAGGGATGAAGA the PBM binding z-score was 3.22.
